Measured potencies and affinities stand elsewhere. Inconclusive results are not listed. Calls of active or inactive are those of the source.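 The calls were made as follows: active = compound whose fitted half-maximal inhibition concentration is at most triple the top dose in every replicate run; inconclusive = runs disagree, or flat partial inhibition, or poor curve fit; inactive = every run inactive: flat, opposite effect, or too weak.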
These compounds were tested against Cyclin-dependent kinase 5 activator 1 (Homo sapiens) + Cyclin-dependent kinase 5 (Homo sapiens) (UniProt Q15078+Q00535) (assay: CDK5-p25 kinase inhibitors, specificity check, dose response, selectivity assay for GSK-3 alpha inhibitor project, biochemical, microfluidic mobility shift, dry powder (AID 588430)). Conditions: Caliper mobility shift, peptide conversion; series mostly up to 35 µM.
Sequence of Cyclin-dependent kinase 5 activator 1 (Homo sapiens) + Cyclin-dependent kinase 5 (Homo sapiens) (Q00535 whole entry, looked up): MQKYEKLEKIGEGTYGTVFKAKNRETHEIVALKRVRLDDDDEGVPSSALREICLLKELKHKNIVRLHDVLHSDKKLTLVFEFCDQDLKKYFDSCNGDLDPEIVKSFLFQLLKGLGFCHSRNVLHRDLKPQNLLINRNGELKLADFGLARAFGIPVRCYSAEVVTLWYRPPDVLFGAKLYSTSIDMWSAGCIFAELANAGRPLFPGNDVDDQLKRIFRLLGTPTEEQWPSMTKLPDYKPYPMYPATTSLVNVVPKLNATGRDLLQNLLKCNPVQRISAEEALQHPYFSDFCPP
Sequence of Cyclin-dependent kinase 5 activator 1 (Homo sapiens) + Cyclin-dependent kinase 5 (Homo sapiens) (Q15078 whole entry, looked up): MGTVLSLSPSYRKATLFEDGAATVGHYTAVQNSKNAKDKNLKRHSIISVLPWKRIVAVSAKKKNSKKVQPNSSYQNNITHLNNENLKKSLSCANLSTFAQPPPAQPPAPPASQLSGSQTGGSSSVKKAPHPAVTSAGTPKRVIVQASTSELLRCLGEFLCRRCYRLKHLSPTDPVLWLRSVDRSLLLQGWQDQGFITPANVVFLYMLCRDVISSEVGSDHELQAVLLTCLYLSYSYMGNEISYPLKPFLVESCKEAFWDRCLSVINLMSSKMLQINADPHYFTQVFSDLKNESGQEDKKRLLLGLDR

outcome, inactive:
CN(C)Cc1c(C(=O)N/N=C/c2ccncc2)nnn1-c1nonc1N
Nc1nonc1-n1nnc(C(=O)N/N=C/c2ccccc2Cl)c1CN1CCOCC1
CCOC(=O)c1ccc2ncc(C(=O)OCC)c(Nc3ccc(N4CCOCC4)cc3)c2c1
c1ccc(-c2nc(NCCCn3ccnc3)c3ccccc3n2)cc1
O=C(Nc1ccsc1C(=O)NC1CCCCC1)c1ccc(F)cc1
Nc1nc(NCCCN2CCOCC2)nc(Nc2cccc(Cl)c2)c1[N+](=O)[O-]
COc1ccc(OC)c(/C=N/NC(=O)c2nnn(-c3nonc3N)c2-c2cccs2)c1
Fc1ccc(CSc2nnc(-c3ccncc3)o2)cc1

Reference: PubChem BioAssay AID588430 (Broad Institute, 2011)
